Assay results from PubChem BioAssay.
A number with no mark means an inactive call. The source made the active and inactive calls. Cut-off read from the data, not from the text of the source, unless noted: active = inhibition above about 28%; inactive = the rest.

Legend:
[1] = StAR promoter reporter inhibitors, counter-screen for LRH-1 inverse agonist project, cell-based, luminescence, high throughput (AID 651611); conditions: StAR promoter luciferase reporter counterscreen, at 3.6 µM, hits give high values
[2] = target: Nuclear receptor subfamily 5 group A member 2 (Homo sapiens) (UniProt O00482); assay: NR5A2 activity suppression in reporter cells – cell-based, luminescence, confirmation (AID 651613; in the data active = inhibition above about 42%;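 note: HEK293T cells co-transfected with LRH-1 and StAR promoter luciferase reporter; 0% = vehicle wells and 100% = parental cells lacking receptor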); conditions: cell-based LRH-1 luciferase reporter, inverse agonism; at 3.6 µM; hits give high values
[3] = target: Steroidogenic factor 1 (Homo sapiens) (UniProt Q13285); assay: inverse agonism at SF1 nuclear receptor – cell-based, luminescence, high throughput, counter-screen for LRH-1 inverse agonist project (AID 651614; in the data active = inhibition above about 44%;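 note: cells cotransfected with StAR promoter reporter and SF1 expression vector; 0% = vehicle on cells with receptor and 100% = vehicle on cells lacking receptor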); conditions: cell-based SF1 luciferase reporter, at 3.6 µM, hits give high values
[4] = compounds suppressing VP16-driven luciferase signal – cell-based, luminescence, high throughput, counter-screen for LRH-1 inverse agonist project (AID 651615; in the data active = inhibition above about 33%); conditions: Gal4-VP16 luciferase reporter cells, at 3.6 µM, hits give high values

Chain of Nuclear receptor subfamily 5 group A member 2 (Homo sapiens) (O00482 whole entry, looked up): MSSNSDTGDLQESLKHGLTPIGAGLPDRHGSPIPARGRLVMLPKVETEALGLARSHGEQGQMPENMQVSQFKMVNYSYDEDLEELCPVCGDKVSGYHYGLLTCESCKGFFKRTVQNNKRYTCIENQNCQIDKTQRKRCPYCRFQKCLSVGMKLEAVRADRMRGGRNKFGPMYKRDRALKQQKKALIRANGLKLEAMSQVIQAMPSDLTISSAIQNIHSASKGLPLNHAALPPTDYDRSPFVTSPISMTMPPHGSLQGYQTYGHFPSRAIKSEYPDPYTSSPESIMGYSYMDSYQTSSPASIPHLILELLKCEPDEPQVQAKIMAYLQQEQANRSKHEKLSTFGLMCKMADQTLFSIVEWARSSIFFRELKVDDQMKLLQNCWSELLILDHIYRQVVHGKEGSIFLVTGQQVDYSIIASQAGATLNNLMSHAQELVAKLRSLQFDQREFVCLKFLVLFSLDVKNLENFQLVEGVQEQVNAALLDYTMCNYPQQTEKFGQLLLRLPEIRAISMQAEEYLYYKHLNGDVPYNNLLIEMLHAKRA
Chain of Steroidogenic factor 1 (Homo sapiens) (Q13285 whole entry, looked up, the tested form may be a part): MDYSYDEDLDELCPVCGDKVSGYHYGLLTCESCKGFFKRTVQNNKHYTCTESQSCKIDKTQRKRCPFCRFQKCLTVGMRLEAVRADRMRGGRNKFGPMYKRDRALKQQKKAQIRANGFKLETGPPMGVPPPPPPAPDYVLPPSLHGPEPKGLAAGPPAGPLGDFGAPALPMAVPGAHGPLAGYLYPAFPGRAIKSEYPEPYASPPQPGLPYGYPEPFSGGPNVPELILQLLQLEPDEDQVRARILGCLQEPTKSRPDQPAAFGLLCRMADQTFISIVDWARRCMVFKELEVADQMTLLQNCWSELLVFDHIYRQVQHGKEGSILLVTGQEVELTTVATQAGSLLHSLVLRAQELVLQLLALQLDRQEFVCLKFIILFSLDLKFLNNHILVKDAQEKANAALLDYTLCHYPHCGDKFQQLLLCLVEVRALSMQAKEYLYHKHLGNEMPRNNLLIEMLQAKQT

| Compound | inhibition [1] | inhibition [2] | inhibition [3] | inhibition [4] |
| --- | --- | --- | --- | --- |
| CC1(c2ccc3ccccc3c2)NC(=O)N(CC(=O)N2CCN(Cc3ccc(C#N)cc3)CC2)C1=O (configuration not stated) | 32.1% (active) | 66.1% (active) | 62.4% (active) | 53.5% (active) |
| O=C(Sc1cccc2cccnc12)c1ccccc1Br | 86.8% (active) | 92.1% (active) | 85.5% (active) | 88% (active) |
| CCc1cc(=O)[nH]c(SCC(=O)Nc2ccc3c(c2)OCCO3)n1 | 4.24% | 40.6% | 45.7% (active) | 0.13% |
| Cc1csc(=O)n1CCC(=O)OCC(=O)Nc1ccc(N2CCOCC2)cc1 | -7.54% | 54.1% (active) | 44.2% (active) | -3.02% |
| CC1CCCN(c2cc(N(C)CCO)c([N+](=O)[O-])c3nonc23)C1 (configuration not stated) | 14.3% | 56.2% (active) | 43.2% (active) | 14.8% |
| COc1cc2oc(-c3ccc(O)cc3)cc(=O)c2c(O)c1OC | 7% | 35.9% | 32.8% | -45.5% |
| COC(=O)c1ccc(NC(=O)CSC2=NCCN2)cc1 | -0.27% | 54.5% (active) | 43.8% (active) | 4.09% |
| N#CCCn1cc(/C=N/NC(N)=S)c(-c2ccc(-c3ccccc3)cc2)n1 | 28.7% (active) | 52% (active) | 48.6% (active) | -9.84% |
| COc1ccccc1OCc1nnc(SCC(=O)Nc2ccc(N3CCOCC3)cc2)n1C | -2.38% | 17.9% | 29.6% | -11.3% |
| CCOC(=O)N1CCN(C(=O)CCl)CC1 | 11% | 56% (active) | 57.9% (active) | -8.13% |
| CC(=O)ON=C1C=CC(=C(C#N)c2ccccc2)C=C1 | 50.8% (active) | 79% (active) | 79.4% (active) | 20.2% |
| O=C(Cn1ncc(Cl)c(Cl)c1=O)Nc1ccc2c(c1)OCO2 | -10.7% | 38.1% | 47.4% (active) | -13.7% |
| CN(CCc1ccccc1)C(=O)c1ccc(NC(=O)Cc2ccc(NC(=O)C3CCCN(C(=O)CCc4ccccc4)C3)cc2)cc1 (configuration not stated) | 30.9% (active) | 62.4% (active) | 64.5% (active) | 59.8% (active) |
| COc1ccc(-c2cc3nc(-c4ccccc4)cc(N4CCN(C(C)=O)CC4)n3n2)cc1 | 32.4% (active) | 31.1% | 39.3% | -11.9% |
| COc1ccc(NC(=O)CN2C(=O)NC3(CCCC3)C2=O)cc1 | -8.92% | 51.2% (active) | 47.5% (active) | -17.1% |
| CN(C)c1ccc(S(=O)(=O)N2CCCCC2)cc1NC(=O)CCNC(=O)c1ccc(Cl)cc1 | 6.54% | 3.72% | 1.24% | -0.3% |
| CCOc1ccc(NC(=O)CSc2nnc(C(C)C)n2CC)cc1 | 0.92% | 49.3% (active) | 50.3% (active) | -3.19% |
| O=C(COc1ccc(S(=O)(=O)N2CCCC2)cc1Cl)NCc1ccc2c(c1)OCO2 | 26.1% | 34% | 32.6% | 2.14% |
| CC(=O)N[C@@H](Cc1c[nH]c2ccccc12)C(=O)OCC(=O)Nc1ccc2c(c1)OCO2 | -1.82% | 53.1% (active) | 56.8% (active) | -4.65% |
| O=c1c2ccccc2c(C=Nc2ccccc2O)c(O)n1-c1nccs1 | 5.33% | 46.1% (active) | 35.1% | -7.97% |
| CCn1nnnc1SCC(=O)N(C)C1CCS(=O)(=O)C1 (configuration not stated) | 12.5% | 47.9% (active) | 48.1% (active) | -0.7% |
| O=C(COC(=O)c1ccc(Br)cc1)Nc1ccccc1Br | 9% | 50.5% (active) | 50.1% (active) | 1.81% |
| CCCc1cc(=O)oc2c(C)c(OCC(=O)NCCCn3ccnc3)ccc12 | -1.87% | 47.8% (active) | 35.9% | -19.5% |
| COc1ccc(CCNC(=O)COC(=O)C23CC4CC(CC(C4)C2)C3)cc1 | 17.5% | 57% (active) | 48.7% (active) | 1.82% |
| COc1ccc(-c2nc(C(N)=O)c3[nH]c(=O)n(-c4cccc(Cl)c4)c3n2)cc1OC | 20.8% | 57.3% (active) | 56.5% (active) | -5.48% |
| COC(=O)C1(C)Nc2ccccc2C(=O)N1c1ccccc1C (configuration not stated) | 2.27% | 16% | 0.53% | 7.07% |
| COc1cccc(C(=O)N/N=C2/SCC(=O)N2CCc2ccc(OC)c(OC)c2)c1 | 10.8% | 31.3% | 36.8% | -5.38% |

| Compound | inhibition [1] | inhibition [2] | inhibition [3] | inhibition [4] |
| --- | --- | --- | --- | --- |
| CCN1C(=O)c2cccc3c(NC(=O)c4cccc(N5C(=O)CCC5=O)c4)ccc1c23 | 21.9% | 51.3% (active) | 50.1% (active) | -48.1% |
| O=C(Cc1ccc(Cl)cc1Cl)Nc1ccncc1 | 16.2% | 76.1% (active) | 72.9% (active) | 48.6% (active) |
| COc1ccc(CCNC(=O)CN2C(=O)NC3(CCCCC3)C2=O)cc1 | 11% | 53.9% (active) | 54% (active) | -6.08% |
| COc1cccc(C(NC(C)=O)c2ccc3cccnc3c2O)c1 (configuration not stated) | 74.9% (active) | 89.8% (active) | 76.5% (active) | 76.3% (active) |
| O=C(CSc1nc2[nH]ncc2c(=O)n1-c1ccccc1)c1ccc2c(c1)OCCO2 | 0.39% | 38.2% | 32.6% | -16.1% |
| CCOC(=O)CC1CCCCN1C(=O)c1cc(COc2cccc3cnccc23)on1 (configuration not stated) | 39% (active) | 58.9% (active) | 62.1% (active) | 61.4% (active) |
| CC(=O)Nc1ccc(NC(=O)COC(=O)c2ccc([N+](=O)[O-])o2)cc1 | 12.7% | 60.1% (active) | 51.9% (active) | -5.51% |
| O=C(Nc1ccc(S(=O)(=O)N2CCOCC2)cc1)c1cccc([N+](=O)[O-])c1 | -6.54% | 56.9% (active) | 50.2% (active) | -5.35% |
| CCn1c(SCC(=O)Nc2ccc(Cl)cc2)nnc1C1CC1 | 14% | 50.6% (active) | 50% (active) | 6.77% |
| CC[n+]1ccc(/C=C/c2ccc(N(C)C)cc2)c2ccccc21 | 77.7% (active) | 110% (active) | 94.1% (active) | 91.1% (active) |
| O=C1CCCN2N=C(SCC(=O)Nc3ccc(Br)cc3)SC2=N1 | -4.32% | 49.1% (active) | 48.8% (active) | -7.91% |
| C=CC(=O)Nc1ccc(Br)cc1 | 20.7% | 41% | 51.4% (active) | -1.85% |
| O=[N+]([O-])c1ccc(N2CCN(Cc3ccccc3)CC2)c2c1no[n+]2[O-] | 63.5% (active) | 57.3% (active) | 63.1% (active) | 25.3% |
| COc1ccc(CCC(=O)Nc2c(-c3ccc(N(C)C)cc3)[nH][nH]c2=O)cc1 | 4.07% | 27.3% | 37.5% | -2.18% |
| O=C(Nc1cccnc1)c1ccc([N+](=O)[O-])o1 | 27.2% | 61.9% (active) | 58.5% (active) | -15.2% |
| COc1ccc(/C=N/NC(=O)c2ccc(NC(=O)c3cccc([N+](=O)[O-])c3)cc2)c(OC)c1 | 13.1% | 53.6% (active) | 46.5% (active) | 2.35% |
| O=C(Nc1cc(C(F)(F)F)cc(C(F)(F)F)c1)O[C@@H]1c2ccccc2[C@@H]2Cc3csc[n+]3[C@H]12 | 15.6% | 60% (active) | 58.4% (active) | 4.96% |
| CCNC(=S)N1CCN(c2nc(CC)nc3sc4c(c23)CCCC4)CC1 | 1.42% | 48.3% (active) | 37.6% | 5.39% |
| Nc1c2ccccc2nc2ccccc12 | 14.7% | 106% (active) | 52.1% (active) | 90.4% (active) |
| Cn1c(CCNC(=O)c2cccs2)nnc1SCC(=O)N1CCN(c2ccccc2)CC1 | 7.98% | 29.8% | 28.4% | 0.01% |
| CCOc1ccc(Br)cc1/C(C)=N\NC1=NCCN1 | 1.83% | 36.8% | 36.7% | 33.2% (active) |
| COc1ccc(C(=O)OCC(=O)Nc2ccc(N3CCOCC3)cc2)cc1OC | 10.1% | 52.8% (active) | 51.7% (active) | -1.85% |
| Nc1nc2ccc(Cl)cc2cc1C(=O)NCc1ccc(Oc2ccccc2)cc1 | 14.7% | 54.2% (active) | 51.1% (active) | 45.7% (active) |
| O=C(CSc1nc2ccc(F)cc2c(=O)n1-c1ccccc1)Nc1ccc2c(c1)CCC2 | -3.68% | 43.3% (active) | 47.9% (active) | -3.99% |
| COCC(=O)NC1CCN(CC(=O)Nc2ccc(OC)cc2[N+](=O)[O-])CC1 | 14.2% | 60.2% (active) | 60.8% (active) | -2.25% |
| COc1ccc(C2(C)NC(=O)N(CC(=O)Nc3ccc(C)cc3Br)C2=O)cc1OC (configuration not stated) | 15.7% | 40.8% | 28.4% | 0.45% |
